We go through 103 molecules from ChEMBL document CHEMBL4513216, “Probing the Open Global Health Chemical Diversity Library for Multistage-Active Starting Points for Next-Generation Antimalarials” (ACS Infect Dis, 2020).

SMILES strings stand for the structures. The campaign covered roughly 65,000 compounds. About 2,100 (3.2%) showed an effect of 50% or more. The median lay at about -52%. Shown is part of a subset that was picked to be rich in strong results.

The test deals with Plasmodium falciparum. Put plainly: Screen against P. falciparum Asexual Blood Stage (ABS), at 5uM. It counts as functional, Dd2. The conditions noted are these: tested at 5 uM.
In the case of `CC(C)c1nn(C)c(N(C)C)c1CNC1CCc2cc(F)ccc21` (stereo not drawn), the INHIBITION is given as 0.843%.
As to `CCN(CC)S(=O)(=O)c1ccc(CNc2cc(C)nc(C)n2)cc1`, the INHIBITION is listed as -79.3%.
Turning to `N#Cc1ccc(N2CCC3(CC2)CC(OCc2cccnc2)CO3)cc1` (stereo not drawn), the INHIBITION worked out at -57.3%.
In the case of `Cc1cc2n(n1)CC(CNCc1ccc(Oc3ccccc3)nc1)CN2` (stereo not drawn), the INHIBITION was 58.9%.
In the case of `CC1CCCCN1CCNC(=O)c1ccn(-c2ccccc2)n1` (stereo not drawn), the INHIBITION was 22%.
Consider `COCCOCC(=O)Nc1ccc(F)cc1C`, for which the INHIBITION is recorded as -33.5%.
For the molecule `COc1ccc(CCN2CCCC(CN(C)Cc3ccc(C)o3)C2)cc1` (stereo not drawn), the INHIBITION was found to be -45.9%.
Consider `N#Cc1ccc(CNc2cnn(CCN3CCOCC3)c2)cc1`, for which the INHIBITION is -16.7%.
In the case of `Cc1ccc(Br)cc1NC(=O)NC1CCC2(C1)OCCO2` (stereo not drawn) it was -96.9%; in that of `CC(NCCn1cccn1)c1cc(F)ccc1F` (stereo not drawn), 0.681%.
Take `Cc1cc(C)cc(OCCN(C)C2CCOC2=O)c1` (stereo not drawn): the INHIBITION is reported as -68.2%.
In the case of `CC(C)c1cc(C(=O)NCCCN(C)C)nc(N2CCCC2)n1` it was 52.7%; in that of `Cc1ncccc1CNCC1CCN(CC(O)c2ccccc2)CC1` (stereo not drawn), 31.4%; in that of `CS(=O)(=O)CCNC(=O)c1ccc(-c2ccco2)[nH]c1=O`, -78.3%.
On to `CCS(=O)(=O)NC[C@]12COC[C@H]1CN(Cc1ccsc1)C2`, for which the INHIBITION was 19.6%.
With `CN(C)C(=O)CN1CCC2(COCc3cnc(-c4ccccc4)nc32)C1` (stereo not drawn), the INHIBITION is recorded as -24.6%.
Consider `CC[C@@H](C)[C@@H](N)C(=O)Nc1cccc(-c2cnc(N(C)C)nc2)c1`, for which the INHIBITION is on record as -60.2%.
As for `Cc1nc[nH]c1CN1CCCN(c2nc3ccccc3s2)CC1`, the INHIBITION is reported as 54.8%.
For the molecule `Cc1cc(C)c(Cn2cncn2)cc1CN1CCC(CN)C1` (stereo not drawn), the INHIBITION is 69%.
For `C[C@]1(O)CN(CCC(N)=O)CC[C@@H]1Oc1cccc(F)c1`, the INHIBITION is -39.3%.
In the case of `CN(CC(O)CO)c1nc(-c2cccnc2)nc2c1CCNC2` (stereo not drawn) it was -79.7%; in that of `COc1ccc(C)cc1NC(=O)Nc1cnc(N2CCCC2)nc1`, -26.2%.
For the molecule `Cc1noc(Cl)c1CCC(=O)N1CCN(c2ncccn2)CC1`, the INHIBITION is given as -34.8%.
For the molecule `Cc1noc(C)c1-c1n[nH]c2c1CN(S(=O)(=O)c1cccs1)CC2`, the INHIBITION was -24.2%.
Regarding `COc1cc(N2CCCC(CO)(Cc3ccccc3F)C2)ncn1` (stereo not drawn), the INHIBITION is given as -43.6%.
With `O=S(=O)(c1ccc(-c2cnco2)cc1)N1CCCC(O)(CO)CC1` (stereo not drawn), the INHIBITION is listed as -40.8%.
In the case of `CC(C)c1[nH]c2ncccc2c1CN1CCC(O)CC1` it was -59.2%.
`CCCN1CCC(c2nc3ccc(-c4cccc(OC)c4)cn3n2)CC1`: the INHIBITION is listed as -23.2%.
Take `O=C(NCCN1CCOCC1)C(OC1CCCC1)c1ccccc1` (stereo not drawn): the INHIBITION worked out at -78%.
Regarding `COc1cccc(CNCc2c(C(C)C)nn(C)c2N(C)C)c1OC`, the INHIBITION is listed as 33.3%.
Regarding `Cn1cc(CNC2CCCOc3c(Cl)cccc32)cn1` (stereo not drawn), the INHIBITION is 20.3%.
For `CCOc1ccc(C(=O)Nc2c(C)nc3ccc(Cl)cn3c2=O)cc1`, the INHIBITION is -87.3%.
On to `CNS(=O)(=O)CCCN(C)Cc1cc(C)ccc1OC`, for which the INHIBITION is 26.6%.
In the case of `COc1ccc(-c2csc3c2c(N)nc(=O)n3CCCN(C)C)cc1` it was 54.2%.
Regarding `O=S(=O)(NCCCN1CCCC1)c1cc(F)cc(F)c1`, the INHIBITION came out at 67.4%.
In the case of `c1ccc2c(c1)cnn2CCCNC1CCOC2(CCOCC2)C1` (stereo not drawn) it was 68.9%.
As for `CN1CCN(c2ccncc2S(=O)(=O)N2CCCCC2)CC1`, the INHIBITION is given as -92.3%.
In the case of `CCN(CC)C(CNS(=O)(=O)NCc1ccccc1)c1ccco1` (stereo not drawn) it was 67%; in that of `CN(Cc1ccco1)C1CCC12CCN(C(=O)c1ccncc1)CC2` (stereo not drawn), 38.3%; in that of `Cc1ccc(C2CN(c3nnc(C(F)F)s3)CCO2)c(C)c1` (stereo not drawn), -42.4%.
For the molecule `Fc1ccc(CN2CCC3(CCN(Cc4nccs4)CC3)C2)cc1`, the INHIBITION is reported as 57.9%.
Turning to `Cc1cc(C(=O)N2CCc3nc(N4CCOCC4)nc(C)c3C2)c(C)o1`, the INHIBITION is -39.6%.
Regarding `CCOc1ccc(CNC(=O)N(C)CC(C)(C)O)cc1C`, the INHIBITION was -65.1%.
For `CC(C)CC(C)NC1CCN(c2ccc(-c3cscn3)cc2)CC1` (stereo not drawn), the INHIBITION worked out at -115%.
`Cc1ccc(F)c(S(=O)(=O)N2CCCC2c2ccncc2)c1` (stereo not drawn): the INHIBITION is -73.9%.
As to `CC(O)Cc1cn(CC2CCN(c3nccc4occc34)CC2)nn1` (stereo not drawn), the INHIBITION stood at -39.4%.
For `Cc1nc(CCNC(=O)c2cc(C(C)C)nn2C)sc1C`, the INHIBITION is reported as -66%.
In the case of `CSc1nccc(N2CCC(NCCN3CCOCC3)CC2)n1`, the INHIBITION is -47.4%.
Turning to `O=C1CC2(CCN(CCO)CC2)CN1Cc1cc(F)cc(F)c1`, the INHIBITION is listed as 19.3%.
Turning to `COc1ccccc1S(=O)(=O)N1CCC2(CC1)[C@H](O)C[C@@H]2O`, the INHIBITION is -62.3%.
For the molecule `CN(C)CC1(O)CCN(S(=O)(=O)c2ccc(F)cc2)C1` (stereo not drawn), the INHIBITION is 36.6%.
For `COc1nc2ccn(CCNc3cc(C)ccn3)c(=O)c2cc1C#N`, the INHIBITION is 51.7%.
For `COc1ccc2c(c1)sc(=NC(=O)CSCC(=O)Nc1nccs1)n2C`, the INHIBITION was -52.2%.
In the case of `CN1CCN(C2COC3(CCN(Cc4ccsc4)CC3)C2)CC1` (stereo not drawn) it was -10.7%; in that of `Cc1csc2c(N3CCC(NCCCc4cnn(C)c4)CC3)ncnc12`, -10.6%; in that of `CC(C)(C)CC(=O)NC(C)(C(N)=O)c1cccc(Cl)c1` (stereo not drawn), -54.6%.
On to `COc1ccccc1C1(CNCc2cccc(C#N)c2)CCOCC1`, for which the INHIBITION worked out at 66.9%.
With `CCN(CC)S(=O)(=O)N(Cc1ccccn1)Cc1ccccc1C`, the INHIBITION is on record as -6.79%.
With `CN(C(=O)COc1ccc(F)cc1)[C@@H]1CC[C@@H](n2ccnc2)[C@@H]1O`, the INHIBITION came out at -72.8%.
In the case of `CCC(=O)N1CCCN(Cn2nc(C)c(Br)c2C)CC1`, the INHIBITION is listed as -101%.
As for `CCOc1c(F)cccc1C(=O)N(c1cccnc1)C(C)C`, the INHIBITION was -2.56%.
In the case of `CCn1cc(S(=O)(=O)N2CCCCCC2c2cc(C)on2)cn1` (stereo not drawn) it was 16.1%.
In the case of `COCc1cn(C2CCN(CCC(C)c3ccccc3)CC2)nn1` (stereo not drawn) it was -46.3%; in that of `CCCc1cc(N2CCC(NCC3(O)CCN(C)CC3)CC2)nc(C)n1`, 51.2%.
For `c1csc(CN2CCOCC3(CCN(C4CCOCC4)C3)C2)c1` (stereo not drawn), the INHIBITION was determined as 50.4%.
On to `CCCOc1c(Cl)cc(C(=O)N2CCOC23CCN(C)CC3)cc1Cl`, for which the INHIBITION is -5.1%.
In the case of `CC(C)c1n[nH]c(C(=O)Nc2cc[nH]n2)c1Br`, the INHIBITION is -208%.
Take `Cc1nn(C)c2cn(C(C)C(=O)NCc3ccccn3)nc12` (stereo not drawn): the INHIBITION is reported as -17.6%.
As for `OCC1CCN(C[C@@H]2CN(C3Cc4ccccc4C3)C[C@@H]2CO)CC1`, the INHIBITION is 66.4%.
Take `c1ncc2c(n1)CN(Cc1nc(-c3ccsc3)no1)CC2`: the INHIBITION is -41.7%.
For `CNc1nc(N2CCN(C3CCCCC3)C(CCO)C2)nc2c1CCC2` (stereo not drawn), the INHIBITION was determined as -32.3%.
In the case of `COCCN1CCOCC2(CCCN(Cc3cccc(F)c3)C2)C1` (stereo not drawn) it was 9.71%.
On to `CC1CCN(C(=O)C(C)N2CCN(c3nccs3)CC2)CC1` (stereo not drawn), for which the INHIBITION is given as -55.4%.
As to `CN(C)C(CNCc1nc(-c2ccsc2)no1)c1cccs1` (stereo not drawn), the INHIBITION is given as 12.3%.
In the case of `Cc1ccc(S(=O)(=O)N2CCN(C)c3ccncc32)cc1F` it was 61.6%.
`O=C(NCCn1cccn1)c1ccn(-c2cccc(F)c2)n1`: the INHIBITION is given as -67.5%.
With `CN1CCCc2c1nc1c(c2N)CCC1`, the INHIBITION is on record as -49.7%.
Turning to `Cc1nn(C)c2cnn(Cc3ccc(C(=O)NC4CC4)cc3)c12`, the INHIBITION is reported as -60.4%.
In the case of `Cc1cc(C(=O)NCc2ccnc(N3CCN(C)CC3)c2)c(C)s1`, the INHIBITION is recorded as 32.2%.
In the case of `O=C(c1ccco1)N1CCC2(CCCN(c3ncccn3)C2)C1` (stereo not drawn), the INHIBITION is recorded as -59%.
For the molecule `O=C(CN1CCc2sccc2C1)Nc1ccnc2ccnn12`, the INHIBITION is recorded as -83.1%.
Take `O=C(CCc1nc(-c2ccsc2)no1)NCC1CCN(C2CC2)C1` (stereo not drawn): the INHIBITION is 2.06%.
Regarding `CN(C)[C@@H]1C[C@@H](CO)N(C(=O)Nc2cccc(F)c2F)C1`, the INHIBITION was -46.8%.
Regarding `CCC1CN(C)c2ccccc2CN1C(=O)Nc1cccc(F)c1` (stereo not drawn), the INHIBITION was found to be -107%.
With `CC(=O)Nc1c(C)noc1C=Cc1ccc(S(=O)(=O)N2CCCC2)cc1`, the INHIBITION was 11.8%.
Regarding `Cn1cc(CN2CCCCC2c2ccc(-c3cccc(F)c3)nc2)cn1` (stereo not drawn), the INHIBITION turned out to be 2.27%.
In the case of `CC(O)(CN1CCC(O)CC1)c1cccc(C(F)(F)F)c1` (stereo not drawn) it was 58%; in that of `CCCN1CCC(NC(=O)c2csc(C)c2C)CC1`, -48.6%; in that of `CN(Cc1ccco1)C1CCC12CCN(C(=O)c1ccco1)CC2` (stereo not drawn), -9.15%.
In the case of `Cc1ccc2c(c1)C1(CCNCC1)CN2C(=O)C(C)C` it was 32.6%; in that of `O=C(NCCCn1ccnc1)NCC(c1ccco1)N1CCCC1` (stereo not drawn), -96.3%; in that of `FC(F)(F)c1cccc(C2(CNCc3ccncc3)CCOCC2)c1`, 51%.
With `CN1CCCC1CNC(=O)CCCOc1cccc(F)c1` (stereo not drawn), the INHIBITION is given as 35.7%.
Consider `CCc1[nH]c2c(CNc3cnccn3)cc(F)cc2c1C`, for which the INHIBITION is given as -64.1%.
With `Cc1cccc(C(=O)NC(CN2CCCC2=O)c2ccccc2)n1` (stereo not drawn), the INHIBITION is given as -161%.
As for `CC(C)N(C)[C@@H]1CCN(S(C)(=O)=O)[C@H]1Cc1ccccc1`, the INHIBITION came to 54.9%.
As to `CNC(=O)CN1CCCC(Cc2ccccc2OC)C1` (stereo not drawn), the INHIBITION was found to be 61.9%.
Take `COc1cccc(CNCCNS(=O)(=O)Cc2ccccc2)c1`: the INHIBITION is recorded as 55.5%.
In the case of `CSc1ccc(C(=O)N2CCOCC2c2c(C)n[nH]c2C)o1` (stereo not drawn) it was -159%.
In the case of `NC(=O)[C@@H]1Cc2ccccc2CN1S(=O)(=O)N1CCCCC1` it was -124%.
Take `FC(F)(F)Cn1cc(NCc2cscn2)cn1`: the INHIBITION is listed as -19.1%.
Take `Cc1cc(=O)[nH]c(=O)n1Cc1ncc(-c2ccccc2C(=O)O)s1`: the INHIBITION was found to be -46.1%.
For `CC(NCC1(N(C)C)CCOCC1)c1ccc(S(C)(=O)=O)cc1` (stereo not drawn), the INHIBITION worked out at -56.25%.
